Compound activity deposited in PubChem by several laboratories.
Sampled rows, rich in hits. Any-hit rate of the full collection: about 3.4%.
Shn3 3UTR inh: Schnurri-3 reporter inhibition in Clone20 osteoblasts. Clone20 osteoblast Shn3 3'UTR firefly luciferase, 24 h. inhibition, % at 12.5 µM. 360,000 compounds, 0.52% hits;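 active = mean inhibition of at least 75% with every replicate also reaching 75%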;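 note: 0% = median of neutral control wells and 100% = pilot-screen positive control compound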
TROY signal inh: blocks TROY-dependent signaling in reporter cells. inhibition, % at 10 µM. 360,000 compounds, 0.98% hits. Q293 LMP1-TROYcd NF-kB luciferase reporter, 4 h;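 active = compounds whose plate-normalised and pattern-corrected inhibition of the luciferase reporter signal at the single screening dose is 50% or more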
TRPM1 prom inh: inhibitors of MITF-driven TRPM1 promoter in melanoma cells; 330,000 compounds, 0.83% hits; SK-MEL-5 TRPM1 promoter luciferase, 24 h; AID 488899; inhibition, % at 12.5 µM;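 active = mean inhibition across replicates of 60% or more, whatever share of single replicates reaches that level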
EBV LMP1 NFkB: Epstein-Barr LMP1 NF-kappaB reporter inhibition | 350,000 compounds, 0.69% hits | LMP1-induced NF-kappaB luciferase reporter cells, luminescence | inhibition, % at 12.5 µM; in the data active = inhibition above about 41%;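 note: 0% = neutral control wells and 100% = reference inhibitor control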
HIF-2a block: blocks HIF-2a reporter activity; 786-0 RCC cells HIF-2a reporter, luciferase luminescence, overnight; inhibition, % at 18.8 µM; 360,000 compounds, 0.72% hits;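 active = inhibition of the luminescence signal of 40% or more relative to plate controls, in a single-dose primary screen at 18.75 µM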
TWEAK-Fn14 inh: inhibitors of TWEAK-Fn14 interaction signaling | inhibition, % at 10 µM | 360,000 compounds, 2% hits | TWEAK-stimulated Fn14 reporter cells, luciferase luminescence, 8 h | AID 1159606; in the data active = inhibition above about 50%
Mdm2-MdmX confirm: confirmation of inhibitors of human Mdm2/MdmX interaction, set 2. AID 504601. inhibition, % at 8 µM. shares compounds with HIF-2a block. 740 compounds, 99% hits. SaOS-2 split-luciferase Mdm2/MdmX complementation, luminescence;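 active = mean inhibition of the luminescence signal across two replicates at or above 26 percent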
HIF-2a conf: HIF-2a inhibition, single concentration confirmation; AID 651580; 1,800 compounds, 56% hits; shares compounds with HIF-2a block; 786-0 RCC cells, HIF-2a luciferase reporter luminescence, overnight; inhibition, % at 18.8 µM;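 active = mean inhibition across four replicates of at least 40 percent at the single tested concentration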
HIF-1a cs: HIF-1a inhibition counter-screen for HIF-2a hits; MiaPaCa-2 HIF-1a luciferase reporter, desferoxamine, overnight; shares compounds with HIF-2a block; 1,800 compounds, 72% hits; inhibition, % at 18.8 µM;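 active = mean inhibition of the reporter signal across four replicates at the single tested dose of 50% or more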
Active calls of the source: *; x = not tested or not shown.

SMILES | Shn3 3UTR inh | TROY signal inh | TRPM1 prom inh | EBV LMP1 NFkB | HIF-2a block | TWEAK-Fn14 inh | others
Cc1ccccc1CN1Cc2cnnn2-c2ccccc2C1C#N (centres undefined) | -9 | 56* | 98* | 13 | 92* | 96* | HIF-2a conf=97*;HIF-1a cs=107*
COC(=O)C1=C(c2cccc(OC)c2OC)C[C@@H]2CC[C@H]1N2C(=O)NCc1ccco1 | -27 | -7 | -1 | -5 | -8 | 14
O=[N+]([O-])c1ccc(CN2CC=C(c3ccccc3)CC2)cc1 | 12 | 1 | 7 | 43* | -16 | 22
Cc1ccc(N(C)C(=O)Oc2ccc(C(=O)c3ccc(Cl)cc3)cc2)cc1 | 40 | x | 1 | 7 | -14 | 68*
CC(C)N(Cc1ccco1)/N=C/c1c(O)n(Cc2ccccc2)c(=O)[nH]c1=O | -10 | 10 | 11 | 10 | 21 | -8
O=C(O)C1(Br)CC12c1ccccc1-c1ccccc12 (centres undefined) | 7 | -5 | -2 | 3 | 14 | 2
NC(=S)c1cn(C2OC(CO)C(O)C2O)c2ncnc(N)c12 (centres undefined) | 97* | 68* | 82* | 4 | 52* | 103* | HIF-2a conf=32;HIF-1a cs=105*
Nc1ncnc2c1ccn2[C@@H]1O[C@H](CO)[C@@H](O)[C@H]1O | 96* | 52* | x | 92* | 35* | 95* | Mdm2-MdmX confirm=103*;HIF-2a conf=29;HIF-1a cs=103*
COc1cc(OC)c(OC)cc1/C=C1/C(=O)NC(=O)N(Cc2ccccc2)C1=O | -1 | -11 | -4 | 2 | 22 | 12
CC1=CC2OC3CC4OC(=O)C=CC=CC(=O)OCCC(C)C(O)C(=O)OCC2(CC1O)C4(C)C31CO1 (centres undefined) | 89* | 84* | 86* | 85* | 75* | 96* | HIF-2a conf=72*;HIF-1a cs=103*
CCOc1ccc2oc(C(=O)NN3C(C)CCCC3C)c(C)c2c1 (centres undefined) | 1 | -4 | -17 | 15 | 7 | -9
Fc1ccccc1CCNCc1cccc(Cl)c1Cl | 20 | -42 | -27 | -13 | -111 | -3
COc1cccc(CNC2CN3CCC2CC3)c1OC (centres undefined) | -2 | 7 | 0 | -3 | 12 | 68*
CC(=O)c1c(C)n(C2CCCCC2)c2ccc(O)cc12 | 14 | 53* | 14 | 70* | 20 | 86* | Mdm2-MdmX confirm=85*
CSc1nc(Cl)c(Br)c(N2CC2)n1 | -9 | 11 | -1 | -1 | 15 | 16
CC(=O)OC(C)(C)/C=C/C(=O)C(C)(O)C1[C@H](O)C[C@@]2(C)C3CC=C4C(CC[C@@H](O)C4(C)C)[C@]3(CO)C(=O)C[C@]12C (some centres undefined) | 70 | 61* | 85* | 30 | 72* | 31 | HIF-2a conf=73*;HIF-1a cs=105*
CC(CC(C)(C)N1CC1)=NO | -12 | 15 | 3 | 7 | 7 | -8
O=C1CN=C(c2ccccc2)c2c(sc3c2CCCC3)N1 | 22 | 5 | 12 | -13 | 9 | 11
COc1cc(OC)c(OC)cc1/C=C1\C(=O)NC(=O)N(Cc2ccccc2)C1=O | 13 | 55* | 2 | -6 | 17 | 8
COc1cccc(C(c2nnnn2-c2c(C)cccc2C)N2CCC(n3c(=O)[nH]c4ccccc43)CC2)c1OC (centres undefined) | -2 | 17 | x | x | -4 | -15
O=C(c1ccc(Cl)cc1)C1CCCN(Cc2cccc3cccnc23)C1 (centres undefined) | -2 | 4 | 6 | -1 | 19 | -6
